# Legend:
# Assay in all cases: DAPPL (digital affinity profiling via proximity ligation, sequencing); 10 mM Tris-HCl pH 7.5, 50 mM NaCl, 1 mM DTT, 4% glycerol, room temperature, 30 min; GST-TFs on glutathione beads, 16-mer random dsDNA library, 0.1% formaldehyde crosslink after washing; high values mean tight binding
# FLI1 = target: T1, FLI1 (Homo sapiens, UniProt Q01543 1-452); conditions: protein: recombinant; tags: N-terminal GST; dsDNA, one strand shown
# T1 sequence: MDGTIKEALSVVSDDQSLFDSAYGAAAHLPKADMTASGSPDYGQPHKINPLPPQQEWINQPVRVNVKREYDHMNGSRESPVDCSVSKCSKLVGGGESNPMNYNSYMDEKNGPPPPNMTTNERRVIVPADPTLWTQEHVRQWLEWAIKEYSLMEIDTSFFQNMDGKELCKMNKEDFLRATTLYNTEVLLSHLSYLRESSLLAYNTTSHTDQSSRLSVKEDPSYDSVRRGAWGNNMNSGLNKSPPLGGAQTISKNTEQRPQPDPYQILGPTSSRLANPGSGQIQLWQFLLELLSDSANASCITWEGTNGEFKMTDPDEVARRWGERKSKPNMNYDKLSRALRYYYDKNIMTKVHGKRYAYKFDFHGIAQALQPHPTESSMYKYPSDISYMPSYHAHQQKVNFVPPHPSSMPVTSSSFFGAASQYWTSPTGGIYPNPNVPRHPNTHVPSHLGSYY
# Outline: (§1)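 The binding signal reported is, for every hexamer, its read frequency for a factor over its read frequency for the tag-only sample. Reads came from pools of yeast-expressed, GST-fused human transcription factors on glutathione beads, barcoded with DNA and mixed with that sample, which were incubated with 200 nmole of a random double-stranded 16-mer DNA library in Tris/NaCl/DTT/glycerol buffer at room temperature for 30 min. After washing, the pools were crosslinked with 0.1% formaldehyde, proximity-ligated with BsaI/T4 ligase for 1 h at 37 °C, PCR-amplified and sequenced on an Illumina NextSeq500.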
# ELK1 = target: T2, ELK1 (Homo sapiens, UniProt P19419 1-428); conditions: protein: recombinant; tags: N-terminal GST; dsDNA, one strand shown
# T2 sequence: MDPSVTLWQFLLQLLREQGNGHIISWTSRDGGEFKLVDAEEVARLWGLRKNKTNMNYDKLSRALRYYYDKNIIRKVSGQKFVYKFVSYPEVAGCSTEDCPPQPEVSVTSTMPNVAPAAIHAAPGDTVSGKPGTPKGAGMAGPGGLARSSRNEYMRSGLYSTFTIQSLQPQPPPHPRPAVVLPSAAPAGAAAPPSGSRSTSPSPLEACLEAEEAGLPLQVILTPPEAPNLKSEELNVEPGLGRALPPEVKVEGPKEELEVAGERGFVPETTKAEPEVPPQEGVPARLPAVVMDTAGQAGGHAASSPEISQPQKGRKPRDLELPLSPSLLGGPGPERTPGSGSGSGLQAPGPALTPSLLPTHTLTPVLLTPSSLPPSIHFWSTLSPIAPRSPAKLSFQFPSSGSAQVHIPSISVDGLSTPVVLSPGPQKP
# Outline: as §1
# GABPA = target: T3, GABPA (Homo sapiens, UniProt Q06546 1-454); conditions: protein: recombinant; tags: N-terminal GST; dsDNA, one strand shown
# T3 sequence: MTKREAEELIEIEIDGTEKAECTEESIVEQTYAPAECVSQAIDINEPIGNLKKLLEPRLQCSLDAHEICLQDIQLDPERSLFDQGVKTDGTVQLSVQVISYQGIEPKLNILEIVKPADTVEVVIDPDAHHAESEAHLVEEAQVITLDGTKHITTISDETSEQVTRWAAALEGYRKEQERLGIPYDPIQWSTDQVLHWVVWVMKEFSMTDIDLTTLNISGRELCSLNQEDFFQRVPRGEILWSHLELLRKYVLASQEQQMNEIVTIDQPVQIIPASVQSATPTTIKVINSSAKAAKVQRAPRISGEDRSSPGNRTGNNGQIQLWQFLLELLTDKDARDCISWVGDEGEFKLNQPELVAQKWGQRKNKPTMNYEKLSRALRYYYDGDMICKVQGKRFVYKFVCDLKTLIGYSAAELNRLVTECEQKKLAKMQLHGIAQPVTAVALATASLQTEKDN
# Outline: as §1
# ERG = target: T4, ERG (Homo sapiens, UniProt P11308 1-479); conditions: protein: recombinant; tags: N-terminal GST; dsDNA, one strand shown
# T4 sequence: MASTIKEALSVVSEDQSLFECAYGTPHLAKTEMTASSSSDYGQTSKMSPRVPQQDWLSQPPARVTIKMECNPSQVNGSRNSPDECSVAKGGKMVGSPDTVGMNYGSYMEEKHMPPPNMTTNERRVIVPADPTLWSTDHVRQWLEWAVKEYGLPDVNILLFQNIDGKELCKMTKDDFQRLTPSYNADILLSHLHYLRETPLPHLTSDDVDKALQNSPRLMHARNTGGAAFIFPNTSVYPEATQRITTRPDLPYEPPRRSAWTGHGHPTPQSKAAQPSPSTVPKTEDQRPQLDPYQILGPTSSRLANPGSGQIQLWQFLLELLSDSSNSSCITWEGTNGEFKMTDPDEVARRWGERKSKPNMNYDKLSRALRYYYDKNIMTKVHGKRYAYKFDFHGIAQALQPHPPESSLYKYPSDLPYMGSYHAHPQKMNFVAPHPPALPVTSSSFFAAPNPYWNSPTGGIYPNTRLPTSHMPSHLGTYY
# Outline: as §1
# ELF1 = ELF1 (Homo sapiens, UniProt P32519 1-619); conditions: protein: recombinant; tags: N-terminal GST; dsDNA, one strand shown
# Outline: as §1
# EHF = target: T5, EHF (Homo sapiens, UniProt Q9NZC4 1-300); conditions: protein: recombinant; tags: N-terminal GST; dsDNA, one strand shown
# T5 sequence: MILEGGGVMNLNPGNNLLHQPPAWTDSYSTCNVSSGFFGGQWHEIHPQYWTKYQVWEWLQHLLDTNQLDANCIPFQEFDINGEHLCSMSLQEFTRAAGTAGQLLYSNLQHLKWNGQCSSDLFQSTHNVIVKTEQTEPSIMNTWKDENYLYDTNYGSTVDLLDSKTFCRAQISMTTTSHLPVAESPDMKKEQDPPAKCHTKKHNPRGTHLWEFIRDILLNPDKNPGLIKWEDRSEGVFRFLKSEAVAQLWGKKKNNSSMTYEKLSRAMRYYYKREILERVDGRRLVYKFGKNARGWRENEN
# Outline: as §1
# SPI1 = SPI1 (Homo sapiens, UniProt P17947 1-270); conditions: protein: recombinant; tags: N-terminal GST; dsDNA, one strand shown
# Outline: as §1
# SPIB = SPIB (Homo sapiens, UniProt Q01892 1-262); conditions: protein: recombinant; tags: N-terminal GST; dsDNA, one strand shown
# Outline: as §1
# ELK3 = target: T6, ELK3 (Homo sapiens, UniProt P41970 1-407); conditions: protein: recombinant; tags: N-terminal GST; dsDNA, one strand shown
# T6 sequence: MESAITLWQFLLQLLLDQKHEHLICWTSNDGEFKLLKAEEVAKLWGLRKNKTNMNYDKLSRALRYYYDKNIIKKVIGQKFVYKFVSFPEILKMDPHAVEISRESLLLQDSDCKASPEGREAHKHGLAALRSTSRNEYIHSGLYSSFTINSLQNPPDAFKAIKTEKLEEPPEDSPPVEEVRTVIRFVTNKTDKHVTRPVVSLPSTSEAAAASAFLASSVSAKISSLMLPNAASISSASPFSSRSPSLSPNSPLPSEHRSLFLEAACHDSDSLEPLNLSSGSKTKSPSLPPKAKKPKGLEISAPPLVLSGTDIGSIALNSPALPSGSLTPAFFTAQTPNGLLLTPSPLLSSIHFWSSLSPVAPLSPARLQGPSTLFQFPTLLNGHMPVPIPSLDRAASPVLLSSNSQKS
# Outline: as §1
# FEV = target: T7, FEV (Homo sapiens, UniProt Q99581 1-238); conditions: protein: recombinant; tags: N-terminal GST; dsDNA, one strand shown
# T7 sequence: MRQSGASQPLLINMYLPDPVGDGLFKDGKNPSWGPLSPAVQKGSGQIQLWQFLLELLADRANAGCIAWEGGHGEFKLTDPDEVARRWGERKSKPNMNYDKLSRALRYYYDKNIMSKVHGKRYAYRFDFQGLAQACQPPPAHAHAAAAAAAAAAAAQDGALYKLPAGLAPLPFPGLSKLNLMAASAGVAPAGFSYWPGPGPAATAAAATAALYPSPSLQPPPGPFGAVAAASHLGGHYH
# Outline: as §1
# ETV5 = ETV5 (Homo sapiens, UniProt P41161 1-510); conditions: protein: recombinant; tags: N-terminal GST; dsDNA, one strand shown
# Outline: as §1
# HSF1 = HSF1 (Homo sapiens, UniProt Q00613 1-529); conditions: protein: recombinant; tags: N-terminal GST; chain copies: 3; dsDNA, one strand shown
# Outline: as §1
# SPIC = target: T8, SPIC (Homo sapiens, UniProt Q8N5J4 1-248); conditions: protein: recombinant; tags: N-terminal GST; dsDNA, one strand shown
# T8 sequence: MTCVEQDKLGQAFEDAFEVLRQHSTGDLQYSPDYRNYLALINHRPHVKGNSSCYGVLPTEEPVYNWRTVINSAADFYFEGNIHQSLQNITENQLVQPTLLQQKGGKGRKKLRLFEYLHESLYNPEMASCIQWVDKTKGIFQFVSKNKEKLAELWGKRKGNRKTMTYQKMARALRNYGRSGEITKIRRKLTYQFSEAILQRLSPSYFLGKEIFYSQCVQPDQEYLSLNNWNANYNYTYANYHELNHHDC
# Outline: as §1
# ELF4 = ELF4 (Homo sapiens, UniProt Q99607 1-663); conditions: protein: recombinant; tags: N-terminal GST; dsDNA, one strand shown
# Outline: as §1
# ELK4 = target: T9, ELK4 (Homo sapiens, UniProt P28324-2 1-405); conditions: protein: recombinant; tags: N-terminal GST; dsDNA, one strand shown
# T9 sequence: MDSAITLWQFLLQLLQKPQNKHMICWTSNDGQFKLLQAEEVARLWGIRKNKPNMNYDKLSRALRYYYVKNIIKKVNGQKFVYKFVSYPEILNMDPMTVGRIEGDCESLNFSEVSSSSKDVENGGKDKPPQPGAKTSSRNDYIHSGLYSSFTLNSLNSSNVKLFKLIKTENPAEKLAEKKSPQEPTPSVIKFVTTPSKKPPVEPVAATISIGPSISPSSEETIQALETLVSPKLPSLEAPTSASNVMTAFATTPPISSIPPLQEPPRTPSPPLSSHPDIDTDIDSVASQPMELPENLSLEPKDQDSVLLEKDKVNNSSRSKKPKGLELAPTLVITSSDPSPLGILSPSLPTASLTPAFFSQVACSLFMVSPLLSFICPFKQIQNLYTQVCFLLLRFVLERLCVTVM
# Outline: as §1
# ETV2 = target: T10, ETV2 (Homo sapiens, UniProt O00321 1-342); conditions: protein: recombinant; tags: N-terminal GST; dsDNA, one strand shown
# T10 sequence: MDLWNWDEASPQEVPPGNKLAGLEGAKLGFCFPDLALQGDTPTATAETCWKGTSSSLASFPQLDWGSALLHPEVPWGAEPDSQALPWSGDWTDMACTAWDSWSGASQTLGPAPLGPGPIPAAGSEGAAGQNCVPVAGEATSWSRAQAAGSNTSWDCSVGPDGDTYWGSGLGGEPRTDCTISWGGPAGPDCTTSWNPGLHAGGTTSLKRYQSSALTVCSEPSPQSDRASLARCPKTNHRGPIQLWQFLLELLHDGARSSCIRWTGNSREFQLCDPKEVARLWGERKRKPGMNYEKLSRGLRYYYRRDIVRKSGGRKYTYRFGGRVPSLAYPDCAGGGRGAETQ
# Outline: as §1
# ELF3 = target: T11, ELF3 (Homo sapiens, UniProt P78545 1-371); conditions: protein: recombinant; tags: N-terminal GST; dsDNA, one strand shown
# T11 sequence: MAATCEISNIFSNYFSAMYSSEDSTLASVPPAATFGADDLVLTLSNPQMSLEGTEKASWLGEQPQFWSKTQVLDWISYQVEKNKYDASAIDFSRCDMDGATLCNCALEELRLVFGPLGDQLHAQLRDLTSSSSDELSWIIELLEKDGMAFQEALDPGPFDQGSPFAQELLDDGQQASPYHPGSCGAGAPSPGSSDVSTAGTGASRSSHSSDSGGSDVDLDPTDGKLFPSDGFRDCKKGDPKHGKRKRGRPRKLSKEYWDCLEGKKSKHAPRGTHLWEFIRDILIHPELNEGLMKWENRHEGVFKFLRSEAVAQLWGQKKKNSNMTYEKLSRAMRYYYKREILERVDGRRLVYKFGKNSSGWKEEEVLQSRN
# Outline: as §1
# ETV1 = ETV1 (Homo sapiens, UniProt P50549 1-477); conditions: protein: recombinant; tags: N-terminal GST; dsDNA, one strand shown
# Outline: as §1
# Sequence of ETV5 (P41161 whole entry): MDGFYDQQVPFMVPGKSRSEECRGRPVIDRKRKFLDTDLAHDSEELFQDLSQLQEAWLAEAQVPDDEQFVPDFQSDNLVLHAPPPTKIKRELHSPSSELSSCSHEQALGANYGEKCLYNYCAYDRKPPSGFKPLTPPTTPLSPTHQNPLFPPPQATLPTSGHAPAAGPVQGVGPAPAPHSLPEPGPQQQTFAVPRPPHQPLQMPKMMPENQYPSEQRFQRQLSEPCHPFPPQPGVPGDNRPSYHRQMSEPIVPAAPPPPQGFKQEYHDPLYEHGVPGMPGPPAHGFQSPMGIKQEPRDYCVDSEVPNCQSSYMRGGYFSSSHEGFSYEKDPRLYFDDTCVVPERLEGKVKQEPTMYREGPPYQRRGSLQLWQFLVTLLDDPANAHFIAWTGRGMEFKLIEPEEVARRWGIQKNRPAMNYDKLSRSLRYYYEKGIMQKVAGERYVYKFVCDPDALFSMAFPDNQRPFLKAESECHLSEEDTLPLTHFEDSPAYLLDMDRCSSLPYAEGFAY
# Sequence of SPIB (Q01892 whole entry): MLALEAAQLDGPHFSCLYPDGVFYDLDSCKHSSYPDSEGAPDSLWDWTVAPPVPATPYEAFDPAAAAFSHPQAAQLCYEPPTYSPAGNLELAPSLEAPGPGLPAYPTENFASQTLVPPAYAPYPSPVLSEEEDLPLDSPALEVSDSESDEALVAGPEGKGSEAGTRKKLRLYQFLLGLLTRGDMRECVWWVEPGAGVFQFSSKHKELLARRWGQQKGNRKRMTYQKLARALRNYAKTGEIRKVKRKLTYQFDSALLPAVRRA
# Sequence of ETV1 (P50549 whole entry): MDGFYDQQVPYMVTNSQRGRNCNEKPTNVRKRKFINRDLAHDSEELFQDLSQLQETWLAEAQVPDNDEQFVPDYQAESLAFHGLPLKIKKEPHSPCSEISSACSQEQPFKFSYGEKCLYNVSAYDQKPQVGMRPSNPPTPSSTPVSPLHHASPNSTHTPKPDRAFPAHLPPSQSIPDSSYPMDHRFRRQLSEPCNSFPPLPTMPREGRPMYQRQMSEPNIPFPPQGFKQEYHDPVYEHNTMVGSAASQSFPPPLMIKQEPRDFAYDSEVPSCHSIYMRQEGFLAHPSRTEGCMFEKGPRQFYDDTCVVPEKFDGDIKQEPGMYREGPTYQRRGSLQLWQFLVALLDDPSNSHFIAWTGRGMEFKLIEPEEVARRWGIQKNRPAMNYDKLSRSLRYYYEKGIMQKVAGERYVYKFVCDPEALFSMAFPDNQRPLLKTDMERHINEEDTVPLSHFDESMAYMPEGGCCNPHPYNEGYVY
# Sequence of HSF1 (Q00613 whole entry): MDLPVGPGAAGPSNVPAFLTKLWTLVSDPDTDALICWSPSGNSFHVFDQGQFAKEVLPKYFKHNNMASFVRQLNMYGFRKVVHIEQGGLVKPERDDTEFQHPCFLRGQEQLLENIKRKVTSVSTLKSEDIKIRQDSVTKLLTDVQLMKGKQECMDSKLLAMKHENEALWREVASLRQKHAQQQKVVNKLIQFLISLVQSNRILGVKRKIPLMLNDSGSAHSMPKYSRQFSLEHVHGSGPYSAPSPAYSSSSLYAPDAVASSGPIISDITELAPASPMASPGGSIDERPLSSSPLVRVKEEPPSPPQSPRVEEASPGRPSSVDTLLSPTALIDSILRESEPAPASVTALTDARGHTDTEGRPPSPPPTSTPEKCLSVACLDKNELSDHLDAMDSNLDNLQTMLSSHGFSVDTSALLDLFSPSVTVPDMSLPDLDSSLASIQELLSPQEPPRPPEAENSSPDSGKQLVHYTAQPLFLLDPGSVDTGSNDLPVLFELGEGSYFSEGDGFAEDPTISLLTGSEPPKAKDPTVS
# Sequence of ELF4 (Q99607 whole entry): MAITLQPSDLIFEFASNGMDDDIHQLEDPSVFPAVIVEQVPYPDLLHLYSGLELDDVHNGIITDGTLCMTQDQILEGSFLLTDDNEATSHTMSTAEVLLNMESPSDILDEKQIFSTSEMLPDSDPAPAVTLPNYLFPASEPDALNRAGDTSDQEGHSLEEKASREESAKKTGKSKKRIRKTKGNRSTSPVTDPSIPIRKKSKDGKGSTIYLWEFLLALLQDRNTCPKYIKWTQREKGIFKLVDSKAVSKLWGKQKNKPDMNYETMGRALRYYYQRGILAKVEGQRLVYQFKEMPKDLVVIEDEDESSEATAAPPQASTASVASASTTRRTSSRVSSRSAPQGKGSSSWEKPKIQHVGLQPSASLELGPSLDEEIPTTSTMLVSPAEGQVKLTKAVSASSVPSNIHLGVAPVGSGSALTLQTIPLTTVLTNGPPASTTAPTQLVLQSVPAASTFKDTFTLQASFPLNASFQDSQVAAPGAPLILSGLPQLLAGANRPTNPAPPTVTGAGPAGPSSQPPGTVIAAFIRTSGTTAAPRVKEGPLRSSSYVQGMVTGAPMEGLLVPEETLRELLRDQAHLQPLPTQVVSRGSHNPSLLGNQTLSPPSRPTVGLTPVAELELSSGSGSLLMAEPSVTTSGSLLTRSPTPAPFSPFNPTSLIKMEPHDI
# Sequence of ELF1 (P32519 whole entry): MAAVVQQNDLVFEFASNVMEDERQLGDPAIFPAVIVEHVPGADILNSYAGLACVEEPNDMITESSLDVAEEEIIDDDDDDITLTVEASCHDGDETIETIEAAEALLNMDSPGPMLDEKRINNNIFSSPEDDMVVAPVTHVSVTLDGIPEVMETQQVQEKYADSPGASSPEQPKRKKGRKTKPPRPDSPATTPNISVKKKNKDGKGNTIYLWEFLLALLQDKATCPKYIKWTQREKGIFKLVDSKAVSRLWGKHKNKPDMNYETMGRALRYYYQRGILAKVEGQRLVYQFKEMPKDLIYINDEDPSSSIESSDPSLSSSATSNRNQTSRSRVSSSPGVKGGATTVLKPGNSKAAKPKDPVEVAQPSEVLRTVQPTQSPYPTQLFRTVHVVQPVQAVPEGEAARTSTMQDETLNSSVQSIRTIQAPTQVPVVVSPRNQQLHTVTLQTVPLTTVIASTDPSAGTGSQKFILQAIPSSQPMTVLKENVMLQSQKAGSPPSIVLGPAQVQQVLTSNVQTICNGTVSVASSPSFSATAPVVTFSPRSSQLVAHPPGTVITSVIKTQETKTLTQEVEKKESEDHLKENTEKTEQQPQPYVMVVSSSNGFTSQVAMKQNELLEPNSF
sequence,measurement,setting,value
CCACAA,binding signal,FLI1,"1.2 fold enrichment (6-mer frequency, TF over GST control)"
same,binding signal,ELK1,"1.14 fold enrichment (6-mer frequency, TF over GST control)"
same,binding signal,GABPA,"1.25 fold enrichment (6-mer frequency, TF over GST control)"
same,binding signal,ERG,"1.09 fold enrichment (6-mer frequency, TF over GST control)"
same,binding signal,ELF1,"1.21 fold enrichment (6-mer frequency, TF over GST control)"
same,binding signal,EHF,"1.08 fold enrichment (6-mer frequency, TF over GST control)"
same,binding signal,SPI1,"1.22 fold enrichment (6-mer frequency, TF over GST control)"
same,binding signal,SPIB,"1.07 fold enrichment (6-mer frequency, TF over GST control)"
same,binding signal,ELK3,"1.34 fold enrichment (6-mer frequency, TF over GST control)"
same,binding signal,FEV,"1.15 fold enrichment (6-mer frequency, TF over GST control)"
same,binding signal,ETV5,"1.19 fold enrichment (6-mer frequency, TF over GST control)"
same,binding signal,HSF1,"1.1 fold enrichment (6-mer frequency, TF over GST control)"
same,binding signal,SPIC,"1.09 fold enrichment (6-mer frequency, TF over GST control)"
same,binding signal,ELF4,"1.17 fold enrichment (6-mer frequency, TF over GST control)"
same,binding signal,ELK4,"1.07 fold enrichment (6-mer frequency, TF over GST control)"
same,binding signal,ETV2,"1.14 fold enrichment (6-mer frequency, TF over GST control)"
same,binding signal,ELF3,"1.39 fold enrichment (6-mer frequency, TF over GST control)"
same,binding signal,ETV1,"1.19 fold enrichment (6-mer frequency, TF over GST control)"
